# Experimental data as given in PubChem BioAssay (Tox21).
# Inconclusive results are not listed. Activity calls are given as the source filed them. The call rests on the fitted dose curve; in most records, active means well fitted activation curve with a large enough effect in the signal ratio in the repeat runs (not every such curve was filed as active); inconclusive means weak or mixed curves; inactive means flat fitted curve, though single readings scatter; the % refers to the signal ratio.
# Assay: qHTS assay to identify small molecule agonists of the hypoxia (HIF-1) signaling pathway (AID 1224846)
# Conditions: HRE-bla ME-180 cells, beta-lactamase ratio, 17 h; series mostly up to 76.8 µM
# Description: U.S. Tox21 Program National Center for Advancing Translational Sciences [NCATS] NIH Chemical Genomics Center [NCGC] U.S. Environmental Protection Agency [EPA] National Institutes of Environmental Health Sciences [NIEHS] National Toxicology Program [NTP] U.S. Food and Drug Administration [FDA] Tox21 Assay Overview: Hypoxia-inducible factor-1 (HIF-1) is the major hypoxia-regulated transcription factor that controls cellular responses to low oxygen concentration. HIF-1 is composed of two subunits: hypoxia responsive HIF-1-alpha and constitutively expressed HIF-1-beta, which is also known as aryl hydrocarbon receptor nuclear translocator. During hypoxic conditions, HIF-1-alpha heterodimerizes with HIF-1-beta and translocates into the nucleus where the HIF-1 complex binds to the hypoxia-response element (HRE) and activates expression of target genes such as VEGF (vascular endothelial growth factor). The HIF-1 pathway is essential to normal growth and development, and is involved in the pathophysiology of cancer, inflammation, and ischemia. Using a beta-lactamase reporter-gene under control of the hypoxia response element, a cell-based assay [CellSensor(TM) HRE-bla ME-180 from Life Technologies, Carlsbad, CA] was used to measure hypoxia-induced signaling. Tox21 10K library compounds were measured for their ability to induce the reporter gene activity.
# Tox21 Assay Protocol Summary: HRE-bla ME-180 cells were dispensed at 2,000 cells per well in 6 uL of assay medium containing 0.5% dialyzed FBS into black wall/clear-bottom 1536-well plates using a Multidrop Combi (Thermo Scientific, Waltham, MA) dispenser. After the assay plates were incubated at 37C and 5% CO2 for 5 hrs, 23 nL of compounds dissolved in DMSO, positive controls or DMSO only was transferred to each well of the assay plate using a Pintool station (Kalypsys, San Diego, CA). The assay plates were incubated at 37C and 5% CO2 for 17 hrs. One uL of LiveBLAzerTM B/G FRET substrate (CCF4-AM) (Life Technologies) was added to each well using a Flying Reagent Dispenser (Aurora Discovery, San Diego, CA).
row,SMILES,outcome
1,c1ccc(-c2ccccc2)cc1,inactive
2,CCc1cccc(C)c1N(C(=O)CCl)C(C)COC (stereo not given),inactive
3,Nc1ccc(Cc2ccc(N)cc2)cc1,inactive
4,Nc1ccc(Oc2ccc(N)cc2)cc1,inactive
5,CCOP(=S)(OCC)Oc1cnc2ccccc2n1,inactive
6,CON(C)C(=O)Nc1ccc(Cl)c(Cl)c1,inactive
7,C1CC2OC2CC1C1CO1 (stereo not given),inactive
8,O=c1[nH]c(=O)[nH]c(=O)[nH]1,inactive
9,CCOP(=S)(OCC)SCCSCC,inactive
10,c1ccc2c(c1)oc1ccccc12,inactive
11,COCCl,inactive
12,Cc1[nH]c(=O)n(C(C)(C)C)c(=O)c1Cl,inactive
13,CCC[N+](=O)[O-],inactive
14,CC(C)OC(=O)Nc1cccc(Cl)c1,inactive
15,Cc1cc(-c2cc(C)c(N)c(C)c2)cc(C)c1N,inactive
16,O=c1[nH]c2ccccc2c(=O)o1,inactive
17,CCOP(OCC)OCC,inactive
18,Cc1cc(Cl)ccc1O,inactive
19,CCN(CC)CCO,inactive
20,CN(N=O)c1ccccc1,inactive

row,SMILES,outcome
1,BrCCBr,inactive
2,CC(C)=C[C@@H]1[C@@H](C(=O)OCc2coc(Cc3ccccc3)c2)C1(C)C,inactive
3,CCCCN(CCCC)SN(C)C(=O)Oc1cccc2c1OC(C)(C)C2,inactive
4,CCOC(=O)c1ccccc1C(=O)OCC,inactive
5,CCCC1COC(Cn2cncn2)(c2ccc(Cl)cc2Cl)O1 (stereo not given),inactive
6,Nc1c(Cl)c(Cl)nc(C(=O)O)c1Cl,inactive
7,Clc1cccc(Cl)c1Cl,inactive
8,O=[N+]([O-])c1ccc([As](=O)(O)O)cc1,inactive
9,CC(Br)C(=O)O (stereo not given),inactive
10,CCC[CH2][Sn]([Cl])([Cl])[Cl],inactive
11,Nc1ccc(Br)cc1,inactive
12,CN(C)CCO,inactive
13,CC(C)N1C(=O)c2ccccc2NS1(=O)=O,inactive
14,CCCCN(CC)C(=O)SCCC,inactive
15,C1CN2CCN1CC2,inactive
16,COC(=O)NC(=S)Nc1ccccc1NC(=S)NC(=O)OC,inactive
17,CN1C(=O)CN=C(c2ccccc2)c2cc(Cl)ccc21,inactive
18,Oc1ccccc1Cl,inactive
19,CC(C)NC(=O)N1CC(=O)N(c2cc(Cl)cc(Cl)c2)C1=O,inactive
20,CC(C)(Cl)Cl,inactive
